TMEM16A act: activators or potentiators of mouse TMEM16A chloride channel. hit rate 0.3% among 340,000. B-score at 10 µM. HEK293 TMEM16A/YFP-H148Q/I152L, iodide quench fluorescence; hits give low values. Q8BHY3;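 active = fluorescence-ratio B-score plate-corrected deviation score at least 3 library SD below zero, with starting fluorescence score within 5 deviations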;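 also: channel opened by trigger with iodide after compound preincubation; score built on the fluorescence ratio of max minus min over baseline; more negative score means more quench and so TMEM16A activation or potentiation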
NR3A LBD binder: modulates the human NR3A ligand-binding domain | hit rate 2.5% among 340,000 | AID 1259313 | Tm shift relative to glycine control, % at 25 µM | NR3A LBD differential scanning fluorimetry, Tm shift; 0% = protein alone, 100% = glycine-bound protein;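 active = melting temperature shift of at least 10% of the positive control shift, at one fixed dose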
CRFBP-R2 agonist: agonists of human CRF-binding protein/CRF-R2 receptor complex | HEK293 CRF-R2/CRF-BP, calcium dye fluorescence (FLIPR); percent of saturating CRF peptide response | activation, % at 13.2 µM | hit rate 0.46% among 350,000;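 active = activation of at least 50%, plus an integration ratio under a set limit after plate pattern correction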;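 also: plate controls were neutral control wells without compound for no effect and CRF at EC100 for full effect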
TMEM16A inh: inhibitors of mouse TMEM16A calcium-activated chloride channel; Q8BHY3; HEK293 TMEM16A/YFP iodide influx fluorescence, ionomycin; normalized B-score (activity score, 25-100; higher = stronger inhibition) at 10 µM; hit rate 1.2% among 310,000; AID 588511;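 active = ratio plate-corrected score three or more library SD toward inhibition, starting fluorescence score within five deviations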;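 also: score derived from kinetic fluorescence span divided by baseline fluorescence per well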
CRFR2-BP antag: CRF-BP/CRF-R2 complex antagonism; HEK293 CRF-R2/CRF-BP, CRF-induced calcium fluorescence; hit rate 0.59% among 350,000; AID 588475; inhibition, % at 11.8 µM;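 active = inhibition of the ligand-induced calcium signal above about 50% at the single tested concentration, limit read from the data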
MPTP inh: blocks calcium-induced mitochondrial swelling; hit rate 1.4% among 360,000; AID 602449; inhibition, % at 10 µM; isolated mouse mitochondria, Ca2+ swelling absorbance, 30 min;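 active = inhibition of 50% or more, scaled per plate between neutral and stimulator controls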;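 also: 0% = DMSO wells given calcium and 100% = 1 mM EGTA wells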
* marks the source's active call; other numbers are inactive results. Rows were chosen to be rich in hits. Some 5.1% of all compounds tested hit in one or more screens of this group.

O=C(C[n+]1ccc(-c2nnc3n2CCC3)cc1)c1ccc(Cl)c(Cl)c1 was read as TMEM16A act inactive, NR3A LBD binder 13*, CRFBP-R2 agonist 3, TMEM16A inh inactive, CRFR2-BP antag 4 and MPTP inh -1.
Cc1ccc(CN2CCC[C@]3(N[C@H](c4ccc(C)cc4)[C@@H]4C(=O)N(Cc5ccccc5)C(=O)[C@@H]43)C2=O)cc1 was read as CRFBP-R2 agonist 0, CRFR2-BP antag -14 and MPTP inh -2.
For N#Cc1cccc(C(c2nnnn2C2CCCC2)N2CCCCCC2)c1 (stereo not drawn) the results were TMEM16A act inactive, NR3A LBD binder 0, CRFBP-R2 agonist 6, TMEM16A inh inactive, CRFR2-BP antag 53* and MPTP inh 0.
`Cc1nn(CC(=O)NCCN2CCCCC2C)c(=O)c2cc(-c3ccccc3)nn12` (stereo not drawn) gave TMEM16A act inactive, NR3A LBD binder 1, CRFBP-R2 agonist -1, TMEM16A inh inactive, CRFR2-BP antag -4 and MPTP inh 0.
For CC(=O)c1ccc(OCC(=O)N2CCN(S(=O)(=O)c3ccc(C)cc3C)CC2)cc1 the results were TMEM16A act inactive, NR3A LBD binder 0, CRFBP-R2 agonist 0, TMEM16A inh inactive, CRFR2-BP antag 1 and MPTP inh 0.
Screening Cc1cc(C(=O)CSc2nnc(-c3cccc(F)c3)n2N)c(C)n1Cc1ccc2c(c1)OCO2 returned TMEM16A act inactive, NR3A LBD binder 0, CRFBP-R2 agonist -2, TMEM16A inh 100*, CRFR2-BP antag 7 and MPTP inh 3.
`N#CCC(=O)Nc1ccc(C(=O)OCC(=O)Nc2ccccc2Sc2ccccc2)cc1` gave TMEM16A act inactive, NR3A LBD binder 16*, CRFBP-R2 agonist 0, TMEM16A inh inactive, CRFR2-BP antag 15 and MPTP inh -1.
`Cc1ccc(C(=O)N2CCOCC2)cc1S(=O)(=O)N1CCOCC1` gave TMEM16A act inactive, NR3A LBD binder 12*, CRFBP-R2 agonist 0, TMEM16A inh inactive, CRFR2-BP antag -1 and MPTP inh -2.
`CC1(C)C2CC[C@]3(C)C(CC=C4[C@@H]5C[C@@](C)(CO)[C@@H]6C[C@@]5(CC[C@]43C)C(=O)O6)[C@@]2(C)CC[C@@H]1O` (stereo partly drawn) gave NR3A LBD binder 0, CRFBP-R2 agonist -2, TMEM16A inh inactive and CRFR2-BP antag -13.
O=C(Nc1ccc2nc(-c3ccc(Br)o3)[nH]c2c1)c1cccs1 was read as TMEM16A act inactive, NR3A LBD binder 21*, CRFBP-R2 agonist -1, TMEM16A inh inactive, CRFR2-BP antag -29 and MPTP inh 0.
CS(=O)(=O)/C(C#N)=C\c1cnc(S(=O)(=O)c2ccccc2)s1 was read as TMEM16A inh inactive.
Screening CC(NC(=O)c1cccc(F)c1)C1CC2CCC1C2 (stereo not drawn) returned TMEM16A act inactive, NR3A LBD binder -1, CRFBP-R2 agonist 0, TMEM16A inh inactive, CRFR2-BP antag 22 and MPTP inh 2.
For COc1ccc(C2CC(c3ccc(Cl)cc3)=NN2c2ccc(S(N)(=O)=O)cc2)cc1 (stereo not drawn) the results were NR3A LBD binder 37*, CRFBP-R2 agonist 3, CRFR2-BP antag 4 and MPTP inh 4.
Screening COc1cccc(NC(=O)Cc2csc(NC(=O)Nc3ccccc3OC)n2)c1 returned TMEM16A act inactive, NR3A LBD binder 29*, CRFBP-R2 agonist -2, TMEM16A inh inactive, CRFR2-BP antag 4 and MPTP inh 2.
`O=C(Nc1cccc(S(=O)(=O)NC2=NCCC2)c1)c1cc(Cl)ccc1[N+](=O)[O-]` gave TMEM16A act inactive, NR3A LBD binder 0, CRFBP-R2 agonist 0, TMEM16A inh inactive, CRFR2-BP antag 6 and MPTP inh -2.
For COc1ccc2nc3sc(C(=O)NCCCN4CCc5ccccc5C4)cc3cc2c1 the results were TMEM16A act inactive, NR3A LBD binder 23*, CRFBP-R2 agonist -2, TMEM16A inh inactive, CRFR2-BP antag 14 and MPTP inh 45.
Screening Cn1ccc(C(=O)NC(=S)Nc2ccc([N+](=O)[O-])cc2O)n1 returned TMEM16A act inactive, NR3A LBD binder 6, CRFBP-R2 agonist -2, TMEM16A inh inactive, CRFR2-BP antag 15 and MPTP inh -1.
For O=C(CCl)Nc1c[nH]c(=O)[nH]c1=O the results were TMEM16A act inactive, NR3A LBD binder 0, CRFBP-R2 agonist 0, CRFR2-BP antag -14 and MPTP inh 1.
Screening CCN(CC)CCn1c2c(c(SCC(=O)Nc3ccc4c(c3)OCCO4)nc1=O)CCCC2 returned TMEM16A act inactive, NR3A LBD binder 0, CRFBP-R2 agonist -2, TMEM16A inh inactive, CRFR2-BP antag 0 and MPTP inh -1.
`COc1ccc(NC(=O)c2cc(-c3ccccc3)nc3c2c(C)nn3-c2ccccc2)c(OC)c1` gave TMEM16A act inactive, NR3A LBD binder 13*, CRFBP-R2 agonist -1, TMEM16A inh inactive, CRFR2-BP antag 7 and MPTP inh 3.
CCOC(=O)/C=c1\s/c(=C\c2c(OC)ccc3ccccc23)c(=O)n1CC(=O)NCC1CCCO1 (stereo not drawn) was read as TMEM16A act inactive, NR3A LBD binder 2, CRFBP-R2 agonist 1, TMEM16A inh inactive, CRFR2-BP antag -23 and MPTP inh 0.
`CCc1[nH]c(C(=O)O)c(C)c1C(=O)OC` gave TMEM16A act inactive, NR3A LBD binder 2, CRFBP-R2 agonist 0, TMEM16A inh inactive, CRFR2-BP antag 4 and MPTP inh 1.
`Fc1cccc(Cc2c(-c3cccc(Cl)c3)nc3c(Cl)cc(C(F)(F)F)cn23)c1` gave MPTP inh -1.
Screening COc1ccccc1OCC(=O)NNC(=O)c1cnccn1 returned TMEM16A act inactive, NR3A LBD binder 2, CRFBP-R2 agonist -3, TMEM16A inh inactive, CRFR2-BP antag 56* and MPTP inh -1.
For O=C1C2=C(SCCS2)C(=O)N1CCCO the results were TMEM16A act inactive, NR3A LBD binder 0, CRFBP-R2 agonist 59*, TMEM16A inh inactive, CRFR2-BP antag 34 and MPTP inh -4.
Screening COc1ccc(SCC(=O)c2cc(C)c(OC(=S)N(C)C)c(C)c2)cc1 returned TMEM16A act inactive, NR3A LBD binder 3, CRFBP-R2 agonist -2, TMEM16A inh 25*, CRFR2-BP antag 9 and MPTP inh 0.

Compound activity deposited in PubChem BioAssay by several laboratories.
